HT1080 IDH1KD tx: qHTS for induction of synthetic lethality in tumor cells producing 2HG: qHTS for the HT-1080-IDH1KD cell line | Potency, µM (doses to about 46.1 µM), without a hit: top-dose activity, negative = toxicity, most hits filed as cytotoxic | actives 2% (n = 360,000) | AID 686971, 2013 | HT-1080 IDH1 knockdown viability, ATP luminescence, 48 h;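 note: potency is the fitted concentration of half-maximal effect; 0% = DMSO wells and -100% = cell-free medium wells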
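In this qHTS, HT-1080 cells depleted of IDH1 are exposed for 48 h at 37 °C to compound titrations. Toxicity is scored from CellTiter-Glo luminescence, with DMSO as full viability and medium alone as none.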
IL-1B inflam inh: qHTS for Inhibitors of Inflammasome Signaling: IL-1-beta AlphaLISA Primary Screen; actives 4.7% (n = 360,000); THP-1 LPS/ATP IL-1B secretion, AlphaLISA, 16 h; hits give low values; activity change, % at 57.5 µM; in the data active = activity change below about -50%; inconclusive = mostly about -30% to -49%
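Secreted IL-1B measured by AlphaLISA bead assay after 16 h compound exposure of THP-1 cells; compounds (final up to 57.5 uM) added 1 h before LPS (250 ng/mL) and ATP (1.25 mM) stimulation; lower signal means less secretion.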
HT1080NT lethal: qHTS for induction of synthetic lethality in tumor cells producing 2HG: qHTS for the HT-1080-NT fibrosarcoma cell line; HT-1080-NT fibrosarcoma viability, CellTiter-Glo ATP luminescence, 48 h; Potency, µM (doses to about 46.1 µM), for inactives: top-dose activity, negative = less viability, hits mostly cytotoxic; actives 1.6% (n = 360,000); AID 686970, 2013;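 note: NT is the 2HG producing partner of a matched IDH1 knockdown line; potency is the fitted concentration of half-maximal effect; 0% = DMSO-treated cells and -100% = media-only wells without cells; nearly all actives have a fitted effect of over 55% in size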
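Viability by CellTiter-Glo luminescence after 48 h compound exposure at 37C of HT-1080-NT cells (750/well, RPMI, 5% FBS). % activity scaled between DMSO wells and medium-only wells, then curve-fitted and categorized by curve class.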
TDP1 cell CPT: qHTS for Inhibitors of human tyrosyl-DNA phosphodiesterase 1 (TDP1): qHTS in cells in presence of CPT; Potency, µM (titrated, usually from 46.2 µM), for inactives: at the top dose activity change, negative = growth inhibition, most hits filed as inhibitors; actives 12% (n = 420,000); AID 686979, 2013; chicken DT40 Tdp1-/-;hTDP1 cells + 20 nM CPT, ATP luminescence, 48 h; note: potency is the fitted concentration of half-maximal effect; nearly all actives have a fitted effect of over 55% in size
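Cell growth measured by CellTiter-Glo luminescence after a minimum 48 h, 37 C compound exposure with 20 nM CPT in Tdp1-knockout DT40 cells stably expressing hTDP1, seeded 400/well; qHTS titration format.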
TDP1 cell noCPT: qHTS for Inhibitors of human tyrosyl-DNA phosphodiesterase 1 (TDP1): qHTS in cells in absence of CPT. actives 15% (n = 420,000). Potency, µM (top dose mostly 46.2 µM), for inactives: at the highest dose activity change, negative = growth inhibition, actives largely listed as inhibitors. DT40 Tdp1-/- hTDP1 cells, no CPT, ATP luminescence, 48 h. AID 686978, 2013; note: potency is the fitted concentration of half-maximal effect; nearly all actives have a fitted effect of over 55% in size
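Stably hTDP1-transfected Tdp1-null chicken DT40 cells were treated with library compounds minus camptothecin and grown for at least 48 hr at 37 °C, after which cellular ATP was quantified by luminescence.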
Starred values were filed as active, the others as inactive; ? = inconclusive; · = no result given; [ ] = another dose, or the depositor's remark. Compounds with a hit are over-represented: about 19% of the library has one in this group of screens. Unless noted, calls come from the whole dose curve; as a rule, active = well fitted curve in the direction sought with a large enough effect; inconclusive = small, poorly fitted or top-dose-only effect, or another doubt; inactive = no such curve, though single readings can be large; an effect the other way counts as inactive or inconclusive. Unless noted, % is set by controls: 0 for no effect and ±100 for the full control effect.

SMILES	HT1080 IDH1KD tx	IL-1B inflam inh	HT1080NT lethal	TDP1 cell CPT	TDP1 cell noCPT
CCCCOCCCNC(=O)C[C@@H]1C[C@@]2(C(=O)OC)CC(C)(C)CC=C2N(Cc2ccc3c(c2)OCO3)C1=O	?	-10.9	?	?	20.6µM*
COc1ccc(C2CC(c3ccccc3)=NN2C(=O)COC(=O)C2CC2)cc1 (centres undefined)	11.3%	-14.1	0.7%	-6.5%	?
CC(=O)N(Cc1ccc(F)cc1)c1cccc(C)c1C	-13.4%	21.2	0.2%	?	20.6µM*
CN(C)CCCN(Cc1ccccc1)C(=S)Nc1ccc(SC(F)F)cc1	-16.0%	?	-19.5%	18.4µM*	23.1µM*
CC(=O)NC(CCCN1C(=O)c2ccccc2C1=O)c1nnn(C)n1 (centres undefined)	15.9%	19.0	17.0%	0.4%	2.2%
Cc1ccc(S(=O)(=O)N2CCCC2C(=O)OCc2ccco2)cc1 (centres undefined)	?	-19.8	-4.4%	14.6µM*	20.6µM*
Cc1ccc(C(Nc2ccccn2)c2ccc3cccnc3c2O)cc1 (centres undefined)	·	·	·	20.6µM*	5.8µM*
CC(=O)c1sccc1NC(=O)c1ccccc1C(=O)O	16.2%	-0.6	-1.4%	17.5%	-9.3%
Cc1ccc(C(=O)COC(=O)c2cc(Cl)nc3ccccc23)cc1	0.5%	18.6	-4.2%	-0.5%	-7.9%
COc1ccc(NC(=O)CSc2ccc3c(c2)OCCO3)cc1OC	0.0%	4.9	5.2%	20.6µM*	?
COc1cc(OC)c2c(-c3ccccc3)cc(=O)oc2c1C(CCN1CCOCC1)c1ccc(N(C)C)cc1 (centres undefined)	-19.4%	0.0	-1.7%	5.8µM*	6.51µM*
Cc1cc(-c2ccccc2)c2ccc(NC(=O)C(C)(C)C)nc2n1	1.0%	-12.8	-6.2%	20.6µM*	14.6µM*
O=C(c1cc(COc2ccc3ncccc3c2)on1)N1CCCC(O)C1 (centres undefined)	-2.5%	1.3	-1.0%	?	20.6µM*
CCOC(=O)N1CCN(CCC(=O)Nc2ccc(C)cc2)CC1	8.1%	14.1	16.1%	-8.9%	3.3%
CSCCC(C(=O)NCc1ccccc1)n1c(-c2ccc3c(c2)CCO3)nc2ccccc21 (centres undefined)	-10.7%	-13.7	-6.0%	?	?
Cc1nc2c(sc(=S)n2Cc2ccco2)c(=O)n1CC(=O)Nc1ccc(F)cc1	6.3%	-8.7	5.2%	?	?
CN1C(=O)C(C)(C)c2cc(S(=O)(=O)N3CCCC(C(=O)NCc4ccccc4Cl)C3)ccc21 (centres undefined)	-1.9%	2.3	-1.0%	?	23.1µM*
O=C(COc1cccc(NC(=O)c2ccccc2)c1)c1ccc(F)cc1	-26.9%	-5.9	-6.2%	?	-49.0%
CC(=O)c1ccc(C(=O)N(Cc2cccnc2)c2nc3c(C)c(C)ccc3s2)cc1	·	·	·	23.1µM*	16.4µM*
CC(=O)N[C@@H](C)C(=O)NCC1Cc2cccc(-c3ccccc3C(F)(F)F)c2O1 (some centres undefined)	·	·	·	9.0%	-21.6%
CSc1ccc(C(O)c2ncc(-c3ccccc3F)[nH]2)cc1 (centres undefined)	-17.0%	52.7	-1.8%	29.1µM*	?
O=C(NCc1ccccc1)c1cccc2c(-c3ccc(F)c(F)c3)coc12	?	-18.4	?	?	?
CCOC(=O)N1CCN(C(=O)c2[nH]c(C(F)(F)F)nc2-c2ccccc2)CC1	?	-10.3	?	16.4µM*	16.4µM*
COC(=O)C1=CN(CC2CCCO2)C=C(C(=O)OC)C1c1cccc(O)c1 (centres undefined)	15.0%	-2.0	7.4%	2.8%	-6.1%
COc1ccc(NC(=S)N(CCC(C)C)C2CCN(C(C)C)CC2)cc1	1.5%	?	-4.0%	?	-17.8%
SMILES	HT1080 IDH1KD tx	IL-1B inflam inh	HT1080NT lethal	TDP1 cell CPT	TDP1 cell noCPT
O=C(Cc1ccsc1)Nc1ccccc1F	10.0%	-5.0	19.3%	12.0%	-19.7%
Clc1ccc(OCc2nnc(SCc3nc4ccccc4[nH]3)n2Cc2ccco2)cc1	-16.0%	197.0	-3.7%	20.6µM*	20.6µM*
CC(Sc1nnc(CC(=O)Nc2ccccc2F)n1C)C(=O)Nc1nccs1 (centres undefined)	7.4%	14.3	3.8%	-2.3%	-26.2%
O=C(/C=C/c1cccs1)c1cc(Cl)ccc1O	-12.5%	-21.0	-2.8%	16.4µM*	?
COc1cc(C(=O)NC(=S)NC(C)C)cc(OC)c1OC	0.2%	0.0	2.8%	-26.0%	?
CCOC(=O)C1CCCN(S(=O)(=O)c2cc(Br)cc3c2N(C(C)=O)CC3)C1 (centres undefined)	3.8%	3.4	0.0%	-18.8%	-13.4%
CC(C)CNC(=O)c1cc(S(=O)(=O)N2CCOCC2)ccc1N1CCCC1	0.9%	-5.9	1.0%	1.1%	5.5%
COc1ccc(NS(=O)(=O)c2c(C)cc(C)cc2C)cn1	-18.4%	7.4	-6.2%	-25.2%	-15.7%
CC(C)(C)NCc1cc(Cl)ccc1OCc1ccccc1F	-25.9%	-144.0*	-24.1%	-39.7%	?
COC(=O)c1sc(-c2ccc(Cl)cc2)cc1N	-17.2%	-9.8	-11.2%	1.1%	-0.6%
Cc1ccccc1S(=O)(=O)N1CCN(c2nc(-c3cccs3)nc3ccccc23)CC1	23.4%	·	17.2%	?	?
COC(=O)N/N=C/c1cc(C)n(-c2ccc(Br)cc2)c1C	-2.6%	-6.3	-0.8%	-22.2%	?
CCc1nc2c(OCc3ccc4c(c3)OCO4)cccn2c1N(C=O)Cc1ccccc1	1.5%	-11.8	3.5%	?	?
Cc1ccc(CNS(=O)(=O)c2ccc(-n3cccn3)cc2)cc1	-1.3%	6.9	-0.1%	?	?
